From PubChem BioAssay
KB-V1 cytotox: kills drug-selected multidrug resistant KB-V1 cells. AID 1347076. 3.4% of 400,000 active. KB-V1 MDR cells viability, CellTiter-Glo, 72 h. Potency, µM (highest dose often 46.1 µM), actives largely listed as cytotoxic; note: nearly all actives have a fitted effect of over 60% in size
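Luminescent ATP read-out (CellTiter-Glo, 10 min) measures survival of drug-selected KB-V1 MDR cells after 72 h, 37 degrees C compound exposure. Medium: phenol-red-free DMEM, 10% FBS. Values from fitted concentration-response curves.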
DT40 TDP1 no CPT: qHTS for Inhibitors of human tyrosyl-DNA phosphodiesterase 1 (TDP1): qHTS in cells in absence of CPT; DT40 Tdp1-/- hTDP1 cells, no CPT, ATP luminescence, 48 h; Potency, µM (series often up to 46.2 µM), usual class: inhibitors; 15% of 420,000 active; note: nearly all actives have a fitted effect of over 55% in size
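Cells were dispensed at 400 per well, compounds added by pin tool, plates incubated ≥48 hr at 37 °C, then CellTiter-Glo added for 30 min at room temperature before luminescence reading. Line: DT40 Tdp1-/- complemented with hTDP1; camptothecin omitted.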
DT40 TDP1 CPT: growth inhibition of DT40 Tdp1-/-;hTDP1 cells with camptothecin (screen for TDP1 inhibitors); chicken DT40 Tdp1-/-;hTDP1 cells + 20 nM CPT, ATP luminescence, 48 h; Potency, µM (doses to about 46.2 µM), usual class: inhibitors; 12% of 420,000 active; AID 686979; note: nearly all actives have a fitted effect of over 55% in size
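Cell growth measured by CellTiter-Glo luminescence after a minimum 48 h, 37 C compound exposure with 20 nM CPT in Tdp1-knockout DT40 cells stably expressing hTDP1, seeded 400/well; qHTS titration format.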
HT1080 IDH1KD tx: toxicity to HT-1080 IDH1 knockdown cells (counter line); AID 686971; Potency, µM (highest dose often 46.1 µM), hits mostly cytotoxic; HT-1080 IDH1 knockdown viability, ATP luminescence, 48 h; 2% of 360,000 active
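Luminescent ATP read-out (CellTiter-Glo, 10 min at room temperature) after 48 h compound exposure at 37 °C gave viability of IDH1-knockdown HT-1080 cells. Activity was normalised to DMSO and cell-free wells, then fitted as concentration-response curves.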
HT1080NT lethal: kills 2HG-producing HT-1080-NT fibrosarcoma cells. Potency, µM (top dose mostly 46.1 µM), actives largely listed as cytotoxic. 1.6% of 360,000 active. HT-1080-NT fibrosarcoma viability, CellTiter-Glo ATP luminescence, 48 h. AID 686970;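 note: NT is the 2HG producing partner of a matched IDH1 knockdown line; nearly all actives have a fitted effect of over 55% in size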
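Fibrosarcoma NT cells, 750 per well in 5% FBS RPMI, were exposed to compound for 48 hours. Viability: CellTiter-Glo luminescence.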
KB-3-1 tox: kills parental KB-3-1 adenocarcinoma cells. AID 1347075. KB-3-1 viability, CellTiter-Glo ATP luminescence, 72 h. Potency, µM (highest dose often 46.1 µM), hits mostly cytotoxic. 1.4% of 400,000 active; note: nearly all actives have a fitted effect of over 60% in size
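Luminescent ATP read-out (CellTiter-Glo) measures survival of drug-naive KB-3-1 cells after 72 h compound exposure at 37 °C. Titration series was screened from lowest to highest concentration, with DMSO vehicle plates as background controls.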
Large screens that a line does not name were inactive. Hits are enriched below; roughly 19% of the tested compounds scored in any of these assays. Calls come from the whole dose curve; as a rule, active = well fitted curve in the direction sought with a large enough effect; inconclusive = small, poorly fitted or top-dose-only effect, or another doubt; inactive = no such curve, though single readings can be large; an effect the other way counts as inactive or inconclusive.

CC1(C)CC(=O)C=C(/C=C/c2ccccc2)C1	DT40 TDP1 CPT 23.1µM
O=c1c2ccccc2nc(/C=C/c2ccc(Br)cc2)n1CCO	KB-V1 cytotox inconclusive, DT40 TDP1 no CPT 23.1µM, DT40 TDP1 CPT inconclusive, HT1080 IDH1KD tx inconclusive
O=C(CN1C(=O)c2cccc3cccc1c23)N1CCc2ccccc2C1	DT40 TDP1 no CPT 11.6µM, DT40 TDP1 CPT 20.6µM
CC(C)CC1C(=O)N(Cc2cn(CC3CCCCC3)nn2)CCS(=O)(=O)N1Cc1ccc(-c2cccc(C#N)c2)cc1 (centres undefined)	DT40 TDP1 no CPT inconclusive, DT40 TDP1 CPT 21µM
O=S(=O)(Nc1ccccc1OC(F)F)c1ccc(S(=O)(=O)N2CCCC2)cc1	KB-V1 cytotox 18µM, DT40 TDP1 no CPT inconclusive, DT40 TDP1 CPT inconclusive
Cc1cccc(N2CC(C(=O)NC3CCCCCC3)CC2=O)c1C (centres undefined)	DT40 TDP1 no CPT inconclusive, DT40 TDP1 CPT inconclusive, HT1080 IDH1KD tx inconclusive
Cc1cc2ccccc2n1CCNC(=O)c1ccc(Br)o1	DT40 TDP1 no CPT 29µM, KB-3-1 tox inconclusive
CCc1ccc2c(CN(C)Cc3ccccc3OC)cc(=O)oc2c1	KB-V1 cytotox inconclusive, DT40 TDP1 no CPT inconclusive, DT40 TDP1 CPT inconclusive, KB-3-1 tox inconclusive
CC(=O)Nc1cccc(-c2cc(NC(C)=O)c3ncc(-c4ccc(C(C)=O)cc4)n3c2)c1	DT40 TDP1 no CPT 7.3µM, DT40 TDP1 CPT 5.2µM
Cc1ccnc(NC(=O)Cn2c(=O)oc3cc(S(=O)(=O)N4CCCC4)ccc32)c1	none
COc1ccc(N2CCN(C(=O)c3ccc4c(c3)CC(c3ccccc3)OC4=O)CC2)cc1 (centres undefined)	KB-V1 cytotox inconclusive, DT40 TDP1 no CPT 20.6µM, DT40 TDP1 CPT inconclusive, KB-3-1 tox inconclusive
O=C(Nc1ccc(Cl)cc1)N1CCCN(Cc2ccc(F)cc2)C1	KB-V1 cytotox inconclusive, DT40 TDP1 no CPT 20.6µM, DT40 TDP1 CPT 23.1µM, HT1080 IDH1KD tx inconclusive, HT1080NT lethal inconclusive, KB-3-1 tox inconclusive
O=c1cc(NCCc2ccccc2)c2ccccc2o1	KB-V1 cytotox 13µM, DT40 TDP1 no CPT 8.2µM, DT40 TDP1 CPT 10µM, KB-3-1 tox inconclusive
CC(CCc1ccccc1)NC(=O)CCC1CCCC1 (centres undefined)	none
O=C(N/N=C/c1ccc(OC(=O)c2ccccc2)c([N+](=O)[O-])c1)c1ccc(O)cc1	DT40 TDP1 CPT inconclusive
ON=C(CCc1ccccc1)CCc1ccccc1	none
CCc1ccc(C2CC(=O)c3c([nH]c(C(=O)OC4CCCCCC4)c3C)C2)cc1 (centres undefined)	KB-3-1 tox inconclusive (no result: HT1080 IDH1KD tx, HT1080NT lethal)
Cc1cc(C(=O)NC2CCCc3c2cnn3-c2ccccc2F)nc(C)n1 (centres undefined)	DT40 TDP1 no CPT inconclusive, DT40 TDP1 CPT inconclusive, HT1080 IDH1KD tx inconclusive
Cc1ccc(C)c(N2CCN(CCCNC(=O)Cn3c(-c4cccs4)cc4ccccc43)CC2)c1	DT40 TDP1 no CPT 2.9µM, DT40 TDP1 CPT 5.2µM (no result: HT1080 IDH1KD tx, HT1080NT lethal)
O=C(N/N=C/c1ccccn1)c1cc(C2CC2)nc2ccccc12	DT40 TDP1 no CPT inconclusive, DT40 TDP1 CPT 23µM, HT1080 IDH1KD tx inconclusive, HT1080NT lethal inconclusive
Cn1ccnc1SCc1nc2c(cnn2-c2ccccc2)c(=O)[nH]1	none
CC(=O)N1c2c(cc(Br)cc2S(=O)(=O)Nc2ccc(OC(F)(F)F)cc2)CC1C (centres undefined)	DT40 TDP1 no CPT 15µM, DT40 TDP1 CPT 18µM (no result: HT1080 IDH1KD tx, HT1080NT lethal)
CCCCn1c(N)c(N(CCOC)C(=O)CCS(=O)(=O)c2ccc(Cl)cc2)c(=O)[nH]c1=O	none
Clc1cccc(CNc2ncnc3nc[nH]c23)c1	DT40 TDP1 no CPT inconclusive, DT40 TDP1 CPT inconclusive (no result: HT1080 IDH1KD tx, HT1080NT lethal)
O=C(CSc1ccc2ccccc2n1)Nc1ccc(N2CCOCC2)cc1	none
O=C(N/N=C\c1ccc(-c2ccccc2[N+](=O)[O-])o1)C1COc2ccccc2O1 (centres undefined)	none
CC1Cc2nc(SCC(=O)N3CCCCC3)n(C)c(=O)c2S1 (centres undefined)	KB-V1 cytotox inconclusive, DT40 TDP1 no CPT inconclusive
Cc1ccc(OCC(=O)Nc2c(C)nn(-c3ccccc3)c2C)c(Br)c1	KB-V1 cytotox inconclusive, DT40 TDP1 no CPT 23µM, DT40 TDP1 CPT inconclusive
